# In the library only some 4.4% were active in any assay of this set; here they are far more common.
# tim10-1 inh: inhibits growth of tim10-1 mutant yeast; S. cerevisiae tim10-1 ts strain growth, BacTiter-Glo, 24 h; inhibition, % at 20 µM; 330,000 tested, 2.2% active;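 active = inhibition of at least 40%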;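 note: mutant grown at 25 °C; 0% = DMSO wells with yeast and 100% = wells holding no yeast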
# TIM10 inh: TIM10 yeast growth inhibition. inhibition, % at 10 µM. 330,000 tested, 1.4% active. S. cerevisiae TIM10 strain growth, BacTiter-Glo luminescence, 24 h;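 active = inhibition of 40% or more at the single tested concentration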;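 note: wild-type TIM10 isogenic control strain grown at permissive 25 °C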
# tim23-1 inh: inhibits growth of tim23-1 mutant yeast; S. cerevisiae tim23-1 growth, BacTiter-Glo luminescence, 24 h; inhibition, % at 20 µM; 330,000 tested, 1.3% active; AID 463212;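 active = growth inhibition of the mutant yeast at or above 50%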;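 note: temperature-sensitive mutant grown at 25 °C; plate controls were DMSO-treated mutant yeast for no effect and medium wells lacking yeast for full effect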
# SKKanGAS inh: inhibitors of SKKanGAS S. pyogenes growth in kanamycin (SK-promoter or general growth effect) | BacTiter-Glo, 6 h | inhibition, % at 7.5 µM | 300,000 tested, 1.3% active | AID 1662;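 active = mean replicate score, as percent of positive control median, at least 50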;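 note: strain carries kanamycin resistance gene driven by streptokinase promoter and grows in 40 µg/ml kanamycin; loss of luminescence reflects streptokinase promoter inhibition or plain growth inhibition; 0% = median of DMSO wells and 100% = positive control at its reference dose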
# PfHsp90 yeast 2: inhibits growth of yeast expressing Plasmodium falciparum Hsp90; 310,000 tested, 0.32% active; S. cerevisiae expressing PfHsp90, BacTiter-Glo ATP, 48 h; yeast lacking PDR1 and PDR3 efflux regulators; inhibition, % at 9.4 µM; AID 504621;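 active = every replicate shows inhibition above about 80%, whatever the replicate mean, limit read from the data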;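 note: 0% = DMSO neutral controls and 100% = 20 µM radicicol positive controls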
# Starred values were filed as active, the others as inactive; . = no result given; + = active, no number.
SMILES,tim10-1 inh,TIM10 inh,tim23-1 inh,SKKanGAS inh,PfHsp90 yeast 2
Cn1c(=O)c2[nH]c(C(O)c3ccc(Cl)cc3)nc2n(C)c1=O (centres undefined),.,.,.,.,-7
N#Cc1c(-c2ccccc2)nc(SCc2ccc(Cl)cc2)[nH]c1=O,23,11,16,61*,-9
COc1ccc2nc(NC(=O)c3ccc(NS(=O)(=O)c4cccs4)cc3)sc2c1,8,11,3,63*,8
O=C(Nc1cccc(C(F)(F)F)c1)c1ccco1,5,16,14,-5,.
O=C(Nc1ccc(F)c(Cl)c1)c1ccccc1NC(=O)C1CCCCC1C(=O)O (centres undefined),.,.,.,.,11
Cc1cc(/C=C2/C(=N)N3C(=NC2=O)SN=C3S(C)(=O)=O)c(C)n1-c1ccc(F)cc1,12,20,30,64*,-1
O=C(NC(NC(=S)Nc1c(Cl)cccc1Cl)C(Cl)(Cl)Cl)OCc1ccccc1 (centres undefined),-7,-16,-19,77*,12
O=C1CCCc2oc3c(cc(NS(=O)(=O)c4ccc5c6c(cccc46)C(=O)N5)c4ccccc43)c21,15,-2,20,54*,-3
Cc1ccc(C(=O)CC(=O)COc2ccc(Cl)cc2C)cc1,15,20,1,101*,-15
COc1ccc(C2=CC3=C(Br)C(=O)C(C)(OC(=O)c4cccs4)C(=O)C3=CO2)cc1 (centres undefined),20,-6,-4,2,107*
COc1ccc2c(c1)[C@H]1[C@H](CO2)[C@H](c2ccccc2)[C@]2(C)C(=O)Nc3ccc(Cl)cc3C(=O)N12,.,.,.,.,137*
COc1ccccc1N=Nc1ccc(O)c2ncccc12,8,18,32,94*,99*
CCC(CO)Oc1cc(NCc2ccc(C(F)(F)F)cc2)c2ncn(C(C)C)c2c1 (centres undefined),-1,-6,5,.,-10
C=CCNc1nc(N)c([N+](=O)[O-])c(Nc2cccc(Cl)c2)n1,22,16,21,9,-13
Cc1nc2c(C)cccn2c(=O)c1NC(=O)c1ccco1,4,7,8,39,4
CCN(CCCn1c(SCC#N)nc2ccccc2c1=O)c1ccccc1,20,12,3,61*,8
O=C(O)c1ccc(N2C(=O)/C(=C/c3ccc(-c4ccc([N+](=O)[O-])cc4)o3)C=C2c2ccccc2)cc1,33,40,32,104*,-37
Cc1ccccc1-c1nc2c3ccccc3nc(=S)n2[nH]1,.,.,.,94*,-11
N#Cc1c(-c2ccccc2)nc(SCC(=O)N(c2ccccc2)c2ccccc2)[nH]c1=O,.,.,.,13,-12
CCCCCCCCOC(=O)/C=C/c1c(C)[nH]c(=O)[nH]c1=O,-12,2,0,64*,-53
Cc1nc2cc(NC(=O)NCc3ccco3)ccc2n1C,0,9,9,-9,32
CCCn1c(N2CCC(Cc3ccccc3)CC2)nc2c1c(=O)[nH]c(=O)n2C,-46,-310,-43,1,-51
COc1ccc(OCc2nnc(SCC(=O)Nc3nnc(C4CC4)s3)n2C)cc1,8,8,1,0,14
O=C(N[C@H](CO)[C@H](O)c1ccc([N+](=O)[O-])cc1)C(Cl)Cl,6,0,14,101*,-6
Cc1ccc(S(=O)(=O)N2CCCC2CNC(=O)c2ccc(F)c(F)c2)cc1 (centres undefined),7,-22,14,1,11
SMILES,tim10-1 inh,TIM10 inh,tim23-1 inh,SKKanGAS inh,PfHsp90 yeast 2
COC(=O)c1ccc(COC(=O)CNC(=O)c2ccc(C)s2)cc1,3,12,22,.,10
Cc1ccccc1S(=O)(=O)N1C[C@H]2CON(C)[C@H]2C[C@H]1c1cccc(Oc2ccccc2)c1,.,.,.,.,-7
O=C1NC[C@H](Cc2ccccc2)N(C[C@H]2CCCN2C[C@H](Cc2ccccc2)N2C[C@H](Cc3ccc(O)cc3)N(CCc3ccccc3)C(=O)C2=O)C1=O,.,.,.,.,13
O=C(COc1ccc(Cl)cc1)Nc1nnc(-c2ccc3c(c2)CCCC3)o1,-12,-8,4,97*,-38
Cn1c(-c2c(N)n(CCCc3ccccc3)c3nc4ccccc4nc23)nc2ccccc21,.,.,.,113*,-9
O=C(CN1c2cccc3cccc(c23)S1(=O)=O)Nc1c(F)c(F)c(F)c(F)c1F,14,3,14,.,-13
Cc1ccc(N2C(=O)C3C4C=CC(CNC(=S)N5CCN(c6ccccc6)CC5)(O4)C3C2=O)cc1 (centres undefined),11,3,-6,-14,104*
Cc1cccc2sc(NNC(=O)c3cc(-c4cccs4)nc4ccccc34)nc12,36,-29,32,88*,-98
C=C1C[C@H]2[C@@H]3CCc4cc(OC)ccc4[C@H]3CC[C@]12C,-6,5,10,76*,19
COc1cccc(CN(C)C(=O)CN2C(=O)NC3(CCCc4ccccc43)C2=O)c1 (centres undefined),-8,-3,-10,.,.
CCOC(=O)c1ccc(NC(=O)c2nc[nH]c2C(=O)N[C@@H](Cc2ccccc2)C(=O)OC(C)(C)C)cc1,1,12,25,56*,-18
C#CCn1c2ccccc2c2nc3ccccc3nc21,-15,2,-16,-3,-20
O=C(CSc1nc2ccccc2[nH]1)Nc1nc(-c2cccc(Br)c2)cs1,3,21,31,80*,4
Cc1c(Cl)c(C(F)F)nn1CC(=O)NC1C(=O)N2C(C(=O)O)=C(CSc3nnnn3C)CSC12 (centres undefined),.,.,.,119*,-10
Cc1nn(-c2ccc(Cl)cc2)c(Cl)c1/C=N/NC(=O)c1ccc(NS(=O)(=O)c2cccs2)cc1,-5,15,11,63*,-15
COc1cc2nc(=S)n3[nH]c(COc4ccccc4C)nc3c2cc1OC,11,16,10,64*,-10
COC(=O)c1ccc(CN(C)S(=O)(=O)c2cccs2)cc1,-71,-33,1,2,-9
CCOc1ccc2nc(NC(=O)c3ccccn3)sc2c1,11,16,0,81*,21
COC(=O)c1cc(C(=O)c2ccc(Cl)cc2Cl)cn1C,19,-13,14,7,-23
COc1ccc(CNC(=O)COC(=O)C2CCC(C(C)(C)C)CC2)cc1 (centres undefined),35,37,29,0,-16
O=C1/C(=C\c2cc([N+](=O)[O-])ccc2O)SC(=S)N1Cc1ccc(Cl)cc1,.,.,.,96*,12
CSCCC(NC(=O)COc1ccccc1)C(=O)N(C)Cc1ccc(Cl)cc1Cl (centres undefined),16,3,34,.,-5

# Screening data as filed in PubChem.
